The nature of experiment [1]: small molecules captured by biotinylated probe aFSTL3 – biochemical, small-molecule microarray, fluorescence 635/667, stem cell growth factor project, primary screen (AID 1064).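 Further: measures binding of the biotinylated anti-FSTL3 antibody to printed compounds.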 Conditions: higher = more signal.
Experiment [2] is described as follows: binders from COS7 lysate, DM2A8 probe, primary screen, torsin A project, cell lysate, small-molecule microarray, fluorescence 635/667 (AID 1065). As to conditions: higher = more signal, COS7 lysate expressing mutant human TOR1A.
A short description of experiment [3]: small molecules captured by biotinylated probe aFGF2 – biochemical, small-molecule microarray, fluorescence 635/667, stem cell growth factor project, primary screen (AID 1067).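 Further: measures binding of biotinylated aFGF2 protein to printed compounds on slides; z-score merges feature fluorescence and signal-to-noise across triplicate slides.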 As to conditions: higher = more signal.
Experiment [4] can be described thus: small molecules captured by biotinylated probe aFGF10 – biochemical, small-molecule microarray, fluorescence 635/667, stem cell growth factor project, primary screen (AID 1071).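 Further: score merges 667 nm spot intensity and signal to noise from triplicate slides.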 Conditions: higher = more signal.
The target in experiment [5] is Neurogenic locus notch homolog protein 2 (Homo sapiens) (UniProt Q04721). Description: small molecules binding Notch2 protein – biochemical, small-molecule microarray, 635 nm fluorescence, stem cell growth factors, primary screen (AID 1073). As to conditions: higher = more signal.
For experiment [6], the target named is Pro-neuregulin-1, membrane-bound isoform (Homo sapiens) (UniProt Q02297). Briefly: small molecules binding neuregulin-1 protein – biochemical, small-molecule microarray, fluorescence 635/667, psychiatric disease protein project, primary screen (AID 1075).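 Further: score combines 667 nm spot fluorescence with signal to noise.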 As to conditions: NRG1 binding, 635 nm fluorescence, higher = more signal.
Sequence of Pro-neuregulin-1, membrane-bound isoform (Homo sapiens) (Q02297 whole entry, looked up, the tested form may be a part, canonical isoform): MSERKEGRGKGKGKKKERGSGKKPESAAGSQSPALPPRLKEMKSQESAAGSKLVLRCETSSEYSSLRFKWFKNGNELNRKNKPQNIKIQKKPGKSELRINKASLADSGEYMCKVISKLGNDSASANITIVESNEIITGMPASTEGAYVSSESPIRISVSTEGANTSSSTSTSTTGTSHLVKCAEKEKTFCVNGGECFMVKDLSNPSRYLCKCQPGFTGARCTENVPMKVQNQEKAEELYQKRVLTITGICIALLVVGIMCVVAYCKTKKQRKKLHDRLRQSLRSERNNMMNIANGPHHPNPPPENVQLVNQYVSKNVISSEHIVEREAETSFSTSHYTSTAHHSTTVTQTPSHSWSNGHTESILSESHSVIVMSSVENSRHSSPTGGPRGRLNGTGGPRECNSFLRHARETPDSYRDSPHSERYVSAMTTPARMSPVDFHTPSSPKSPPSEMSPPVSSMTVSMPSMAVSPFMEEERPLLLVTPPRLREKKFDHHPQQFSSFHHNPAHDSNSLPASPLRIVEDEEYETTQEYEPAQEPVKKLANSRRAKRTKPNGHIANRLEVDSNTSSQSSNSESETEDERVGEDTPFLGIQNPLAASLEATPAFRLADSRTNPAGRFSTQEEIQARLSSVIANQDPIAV
Experiment [7] deals with Neuregulin-1 EGF-like domain. Description: small molecules binding NRG1 EGF domain – biochemical, small-molecule microarray, 635 nm fluorescence, primary screen (AID 1081).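 Further: binding of the protein to compounds printed on small-molecule microarray slides.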 As to conditions: higher = more signal.
The nature of experiment [8]: FRG1 expression reporter modulators in myotubes – cell-based, C2C12 myotubes, firefly/Renilla luciferase, luminescence, FRG1 inhibition for FSHD, primary screen (AID 1084). As to conditions: FRG1 promoter luciferase, higher = more signal, called active from +8 up or from −8 down.
Experiment [9] in a line: small molecules captured by biotinylated probe aFST – biochemical, small-molecule microarray, fluorescence 635/667, stem cell growth factor project, primary screen (AID 1086).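 Further: score merges 667 nm fluorescence with signal-to-noise of each printed compound spot.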 As to conditions: higher = more signal.
Experiment [10] can be described thus: binders of probe aHhip on microarray, primary screen, stem cell growth factor project, biochemical, small-molecule microarray, fluorescence 635/667 (AID 1087).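 Further: score merges spot fluorescence at 667nm with spot signal to noise ratio.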 Conditions: higher = more signal.
Experiment [11] has as its system PRMT1 (protein arginine N-methyltransferase 1). Description: small molecules binding arginine methyltransferase PRMT1 – biochemical, small-molecule microarray, 635 nm fluorescence, primary screen (AID 1088).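 Further: binding of Prmt1 protein to compounds spotted on small-molecule microarray slides.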 As to conditions: higher = more signal.
Experiment [12] can be described thus: growth effects on S. cerevisiae YJM789 – YJM789 clinical isolate, OD600, 24 h, basal, primary screen (AID 1089).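 Further: growth of clinical yeast isolate S. cerevisiae YJM 789 seeded 1000 cells per well; test concentration not given here.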 As to conditions: higher = more signal, called active from +8 up or from −8 down.
Experiment [13] is described as follows: S. pombe growth modifiers, basal conditions – strain 972, OD600, 24 h, no modulator, primary screen (AID 1090).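 Further: basal condition with compound alone and no growth modifier present; test concentration not given here.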 Conditions: S. pombe 972 growth, higher = more signal, called active from +8 up or from −8 down.
A short description of experiment [14]: budding yeast growth modifiers under rapamycin – strain BY4716, OD600, 96 h, primary screen (AID 1091). Further: test concentration not given here. Conditions: S. cerevisiae BY4716 + rapamycin, higher = more signal, called active from +8 up or from −8 down.
Experiment [15] addresses Torsin-1A-interacting protein 2 (Homo sapiens) (UniProt Q8NFQ8). Description: small molecules binding lysate-expressed LULL1 – cell lysate, human LULL1 lysate, 635/667 nm fluorescence, primary screen (AID 1092).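 Further: score merges per-feature 667 nm fluorescence with signal-to-noise.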 Conditions: small-molecule microarray, hLULL1 lysate binding, 635 nm fluorescence; higher = more signal.
A short description of experiment [16]: optical density change of DRC41 E. coli – strain DRC41, OD650, 24 h, E. coli filamentation project, primary screen (AID 1093).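 Further: MC1000 strain lacking acrAB efflux and sulA so SOS filamentation is blocked; test concentration not given here.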 Conditions: E. coli DRC41 growth, higher = more signal, called active from +8 up or from −8 down.
A short description of experiment [17]: probe aLefty2 binding to arrayed compounds – biochemical, biotinylated probe, 635/667 nm fluorescence, primary screen (AID 1094).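 Further: score merges spot fluorescence near 667 nm with spot signal-to-noise ratio.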 As to conditions: small-molecule microarray, higher = more signal.
For experiment [18], the system named is Noggin (protein binding on small-molecule microarray). Description: small molecules binding Noggin protein – biochemical, 635/667 nm fluorescence, primary screen (AID 1095).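 Further: score merges 667 nm feature fluorescence with signal to noise over triplicate slides.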 As to conditions: 635 nm fluorescence, higher = more signal.
The target of experiment [19] is Neurogenic locus notch homolog protein 3 (Homo sapiens) (UniProt Q9UM47). Description: small molecules binding NOTCH3 protein – biochemical, 635/667 nm fluorescence, primary screen (AID 1096). Conditions: small-molecule microarray, 635 nm fluorescence, higher = more signal.
Sequence of Neurogenic locus notch homolog protein 3 (Homo sapiens) (Q9UM47 whole entry, looked up): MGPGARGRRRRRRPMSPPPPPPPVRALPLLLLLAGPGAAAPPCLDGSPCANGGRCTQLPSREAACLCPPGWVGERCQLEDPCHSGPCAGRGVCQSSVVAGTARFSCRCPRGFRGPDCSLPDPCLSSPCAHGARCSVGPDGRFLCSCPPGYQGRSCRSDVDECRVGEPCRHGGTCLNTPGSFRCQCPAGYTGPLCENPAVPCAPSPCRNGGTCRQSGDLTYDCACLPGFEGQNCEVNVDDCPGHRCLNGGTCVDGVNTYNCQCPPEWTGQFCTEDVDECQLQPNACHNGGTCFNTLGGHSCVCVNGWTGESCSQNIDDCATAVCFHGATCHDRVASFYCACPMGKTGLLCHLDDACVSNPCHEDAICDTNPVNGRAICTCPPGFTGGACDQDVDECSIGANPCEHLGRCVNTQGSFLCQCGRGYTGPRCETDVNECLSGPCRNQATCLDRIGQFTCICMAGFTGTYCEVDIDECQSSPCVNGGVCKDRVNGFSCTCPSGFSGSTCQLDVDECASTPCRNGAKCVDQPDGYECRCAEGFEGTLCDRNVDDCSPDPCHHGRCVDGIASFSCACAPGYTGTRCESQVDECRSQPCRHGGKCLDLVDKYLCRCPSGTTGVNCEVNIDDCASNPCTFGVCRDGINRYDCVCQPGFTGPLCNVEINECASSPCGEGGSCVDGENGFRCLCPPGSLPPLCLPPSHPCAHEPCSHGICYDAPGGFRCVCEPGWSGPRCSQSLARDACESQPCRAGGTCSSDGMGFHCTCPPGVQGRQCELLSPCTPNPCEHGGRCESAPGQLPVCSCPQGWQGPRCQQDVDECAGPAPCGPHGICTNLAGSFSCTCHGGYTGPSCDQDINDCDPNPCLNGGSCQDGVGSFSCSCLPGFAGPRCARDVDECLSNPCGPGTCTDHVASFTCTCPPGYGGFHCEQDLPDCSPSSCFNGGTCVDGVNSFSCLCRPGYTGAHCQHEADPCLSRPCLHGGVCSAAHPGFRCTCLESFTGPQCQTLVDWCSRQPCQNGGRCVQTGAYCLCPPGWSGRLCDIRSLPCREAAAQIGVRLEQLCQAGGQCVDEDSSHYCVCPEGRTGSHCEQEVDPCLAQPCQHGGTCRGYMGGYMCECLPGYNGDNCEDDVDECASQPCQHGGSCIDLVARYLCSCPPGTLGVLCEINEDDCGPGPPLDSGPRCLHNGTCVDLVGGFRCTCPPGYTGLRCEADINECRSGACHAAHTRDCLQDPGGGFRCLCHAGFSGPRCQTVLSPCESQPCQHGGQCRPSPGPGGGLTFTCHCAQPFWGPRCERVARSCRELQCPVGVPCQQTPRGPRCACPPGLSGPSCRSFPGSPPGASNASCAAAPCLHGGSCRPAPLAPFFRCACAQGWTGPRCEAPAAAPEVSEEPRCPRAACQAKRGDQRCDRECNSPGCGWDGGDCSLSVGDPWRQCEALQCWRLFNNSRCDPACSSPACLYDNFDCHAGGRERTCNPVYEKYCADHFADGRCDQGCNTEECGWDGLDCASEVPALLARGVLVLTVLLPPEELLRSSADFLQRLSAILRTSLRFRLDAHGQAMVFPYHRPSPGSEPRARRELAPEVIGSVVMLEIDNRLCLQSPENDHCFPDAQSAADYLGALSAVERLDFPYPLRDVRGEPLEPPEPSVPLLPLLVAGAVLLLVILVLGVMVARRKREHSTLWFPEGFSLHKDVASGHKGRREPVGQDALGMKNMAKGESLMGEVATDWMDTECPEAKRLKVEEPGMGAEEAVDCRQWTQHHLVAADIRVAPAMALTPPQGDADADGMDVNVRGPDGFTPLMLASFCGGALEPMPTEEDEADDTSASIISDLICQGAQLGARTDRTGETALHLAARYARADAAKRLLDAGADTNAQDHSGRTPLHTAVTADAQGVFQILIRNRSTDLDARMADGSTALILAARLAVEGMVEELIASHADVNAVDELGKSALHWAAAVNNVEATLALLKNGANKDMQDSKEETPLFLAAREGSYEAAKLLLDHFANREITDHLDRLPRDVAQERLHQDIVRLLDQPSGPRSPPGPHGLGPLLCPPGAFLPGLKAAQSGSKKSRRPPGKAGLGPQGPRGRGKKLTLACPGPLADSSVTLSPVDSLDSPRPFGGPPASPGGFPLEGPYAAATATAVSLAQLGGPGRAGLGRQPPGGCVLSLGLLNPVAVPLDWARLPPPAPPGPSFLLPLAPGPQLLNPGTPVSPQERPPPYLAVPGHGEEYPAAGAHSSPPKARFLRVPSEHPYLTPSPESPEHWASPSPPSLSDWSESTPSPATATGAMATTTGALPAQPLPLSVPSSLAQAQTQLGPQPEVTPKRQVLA
Experiment [20] is described as follows: probe aEGFR binding to arrayed compounds – biochemical, biotinylated probe, 635/667 nm fluorescence, primary screen (AID 1097).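 Further: probe is a biotinylated anti-EGFR antibody binding compounds printed on slides; score combines fluorescence near 667 nm and signal to noise of each spot.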 Conditions: small-molecule microarray, higher = more signal.

The source made the active and inactive calls.

Sequence of Torsin-1A-interacting protein 2 (Homo sapiens) (Q8NFQ8 whole entry, looked up): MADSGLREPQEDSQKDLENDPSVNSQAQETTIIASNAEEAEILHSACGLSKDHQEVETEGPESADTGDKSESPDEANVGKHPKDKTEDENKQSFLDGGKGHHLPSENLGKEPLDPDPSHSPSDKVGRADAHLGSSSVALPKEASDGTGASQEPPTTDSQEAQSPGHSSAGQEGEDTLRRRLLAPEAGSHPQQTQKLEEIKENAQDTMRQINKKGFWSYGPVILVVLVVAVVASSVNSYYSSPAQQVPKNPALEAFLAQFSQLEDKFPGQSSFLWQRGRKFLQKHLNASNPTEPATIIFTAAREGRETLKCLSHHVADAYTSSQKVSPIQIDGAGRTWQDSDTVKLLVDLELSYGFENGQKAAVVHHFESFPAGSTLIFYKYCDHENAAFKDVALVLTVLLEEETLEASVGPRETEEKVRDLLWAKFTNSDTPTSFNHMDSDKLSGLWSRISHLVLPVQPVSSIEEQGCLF

For the molecule `COc1ccc(C#Cc2ccc3c(c2)[C@]2(C(=O)N3)[C@H](c3ccc(O)cc3)N3[C@H](c4ccccc4)[C@H](c4ccccc4)OC(=O)[C@H]3[C@@H]2C(=O)NC[C@H](O)c2ccccc2)cc1`, the composite z-score in [1] was -0.127; in experiment [2] it was 0.0172; in [3], -0.0599; in [4], 0.776; in experiment [5], 0.757; in [6], 0.563. Besides, the composite z-score in experiment [7] is 1.15; in [9], 0.317; in experiment [10] it was -0.288; in experiment [11] it was 0.958; in [15], 2.17; in experiment [17], -0.0778. Also, the figures for the composite z-score in experiment [18], in experiment [19] and in [20] were 0.897, 1.01 and 0.0221, respectively. Moreover, the z-score was 0.72 (inactive) in experiment [8]; 2.29 (inactive) in experiment [12]; 0.241 (inactive) in experiment [13]; 1.75 (inactive) in [14]; 0.864 (inactive) in [16].
Take `O=C(OCCF)C1=CCC(c2cccc(Cl)c2)O1` (stereo not given): the composite z-score in [1] is -0.422; in experiment [2] it was 0.0213; in [3] it was -0.0907; in experiment [4], 0.193; in [5] it was 0.926; in experiment [6], -0.0442. Besides, the composite z-score in experiment [7] is 1.03; in experiment [9], 0.5; in [10], -0.226; in experiment [11] it was 0.581; in experiment [15], 0.856; in experiment [17], -0.141. Further, the composite z-score was 0.207 in experiment [18], 0.1 in [19] and -0.0121 in experiment [20]. The z-score in experiment [8] was -1.68 (inactive); in [12], -3.17 (inactive); in [13] it was -0.988 (inactive); in experiment [14], 2.82 (inactive); in experiment [16], -0.0288 (inactive).
For `CS(=O)(=O)CCOC(=O)C1=CC(c2ccc(CO)cc2)=CC(C2CC2)N(Cc2cc3c(cc2Br)OCO3)C=C1C(=O)OCCS(C)(=O)=O` (stereo not given), the composite z-score is -0.232 in experiment [1]; 0.28 in experiment [2]; -0.0266 in experiment [3]; 0.959 in experiment [4]; 1.13 in experiment [5]; 1.78 in experiment [6]. Further, the composite z-score was determined as 1.27 in [7]; 0.566 in experiment [9]; 0.245 in experiment [10]; 1.47 in experiment [11]; 2.83 in experiment [15]; 0.17 in [17]. Moreover, the figures for the composite z-score in experiment [18], in [19] and in [20] were 0.782, 0.929 and 0.0796, respectively. Also, the z-score in [8] is -2.1 (inactive); in experiment [12], -0.938 (inactive); in experiment [13] it was -6.09 (inactive); in experiment [14] it was -0.247 (inactive); in [16], 0.514 (inactive).
Regarding `COCCCNC(=O)[C@@]1(C)c2ccccc2C(=O)N(Cc2cc(C(F)(F)F)cc(C(F)(F)F)c2)[C@H]1c1ccc(CO)cc1`, the composite z-score in experiment [1] is 0.472; in experiment [2] it was -1.39; in [3], -0.103; in experiment [4] it was -0.635; in [5], -0.664; in experiment [6], 1.59. Besides, the composite z-score in experiment [7] was 0.738; in experiment [9] it was -0.0412; in experiment [10] it was -0.134; in experiment [11], 1.55; in experiment [15] it was 3.01; in [17], -0.166. The composite z-score was -1.08 in experiment [18], -0.134 in experiment [19] and -0.26 in [20]. Besides, the z-score was -1.29 (inactive) in experiment [8]; -0.122 (inactive) in experiment [12]; 0.585 (inactive) in experiment [13]; -0.777 (inactive) in experiment [14]; 0.666 (inactive) in [16].
Turning to `COC(=O)[C@@]1(Cc2ccc(OC)cc2)[C@H]2c3cc(C(=O)N(C)C)n(Cc4c(OC)[nH]cc(C)c4=O)c3C[C@H]2CN1C(=O)c1ccccc1`, the composite z-score is 0.522 in experiment [1]; 0.0954 in experiment [2]; -0.102 in experiment [3]; 0.289 in experiment [4]; 1.49 in experiment [5]; 1.92 in [6]. Further, the composite z-score in experiment [7] is 1.08; in [9], 0.927; in experiment [10] it was -0.444; in experiment [11] it was -0.386; in experiment [15] it was 3.62; in experiment [17], -0.0404. The composite z-score in experiment [18] was -0.0598; in experiment [19], 0.145; in [20], 0.487. For the same molecule, the z-score in experiment [8] is -1.04 (inactive); in experiment [12], -1.88 (inactive); in experiment [13] it was 0.349 (inactive); in experiment [14], -0.464 (inactive); in [16], -0.252 (inactive).

The values are drawn from PubChem BioAssay.
